# Laboratory results published in PubChem BioAssay.
# The source made the active and inactive calls. Unless noted, how the calls were made is not given here.
# Columns and labels:
# [1] = anti-His antibody binders, primary screen, artefact control for SMM control protein annotation, biochemical, small-molecule microarray, 635 nm fluorescence (AID 1128); details: anti-His Alexa647 antibody binding, higher = more signal;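 further: score merges feature fluorescence with signal-to-noise for each printed compound spot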
# [2] = test system: Human papillomavirus type 1a E7 protein (residues 1-88); assay: HPV1a E7 small-molecule binders, primary screen, biochemical, small-molecule microarray, residues 1-88, 635 nm (AID 1129); details: small-molecule microarray binding, fluorescence 635 nm; higher = more signal
# [3] = molecular target: Focal adhesion kinase 1 (Homo sapiens) (UniProt Q05397); assay: small-molecule microarray binders of FAK, primary screen, biochemical, 635/667 nm fluorescence, BSA, DTT (AID 1130); details: PTK2 binding, 635 nm fluorescence, higher = more signal;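 further: composite of spot emission at 667 nm and signal to noise over triplicate slides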
# [4] = test system: Fibrinogen (Alexa647-labelled); assay: fibrinogen binders on compound microarrays, profiling panel, artefact control for SMM control-protein annotation, biochemical, small-molecule microarray, 635/667 nm fluorescence (AID 1131); details: fibrinogen-A647 binding fluorescence, higher = more signal;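 further: z-score merges 667 nm fluorescence with per-spot signal-to-noise over triplicate slides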
# [5] = molecular target: Follistatin (Homo sapiens) (UniProt P19883); assay: follistatin binders on small-molecule microarrays, primary screen, biochemical, small-molecule microarray, 635/667 nm fluorescence (AID 1132); details: FST binding, 635 nm fluorescence, higher = more signal
# [6] = molecular target: Fibroblast growth factor 2 (Homo sapiens) (UniProt P09038); assay: FGF2 binders on small-molecule microarrays, primary screen, biochemical, small-molecule microarray, 635/667 nm fluorescence (AID 1133); details: small-molecule microarray binding, FGF2, fluorescence 635/667; higher = more signal
# [7] = mitochondrial membrane potential change in A549 cells, profiling panel, cell-based, JC-1 fluorescence, basal, 24 h, 100 nL (AID 1138); details: higher = more signal;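 further: A549 lung adenocarcinoma cells under basal conditions with no added stimulus; test concentration not given here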
# Lefty1 = Lefty1 binders on small-molecule microarrays, primary screen, biochemical, small-molecule microarray, 635/667 nm fluorescence (AID 1139); details: small-molecule microarray binding, fluorescence 635/667; higher = more signal
# [8] = test system: wheat germ agglutinin (Triticum aestivum), Alexa647-labelled; assay: wheat germ agglutinin binders on compound microarrays, profiling panel, artefact control for SMM control-protein annotation, biochemical, small-molecule microarray, 635/667 nm fluorescence (AID 1140); details: WGA-A647 binding, 635 nm fluorescence, higher = more signal;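 further: score merges 667 nm feature emission with signal to noise over triplicate slides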
# [9] = molecular target: Luciferin 4-monooxygenase (Photinus pyralis) (UniProt P08659); assay: firefly luciferase enzyme inhibitors, primary screen, biochemical, luminescence, purified enzyme, 2006 set (AID 1141); details: SteadyGlo luminescence, 30 min, higher = more signal, called active from +8 up or from −8 down;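 further: cell-free assay with purified firefly luciferase at 100 ng per well in PBS; test concentration not given here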
# [10] = test system: Wnt5a (protein binding on small-molecule microarray); assay: Wnt5a binders on small-molecule microarray, primary screen, biophysical, 635/667 nm fluorescence (AID 1142); details: 635 nm fluorescence, higher = more signal;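 further: fluorescence read at 667 nm with signal to noise per printed feature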
# [11] = cell viability in Huh7 cells, primary screen, cytotoxicity control for HCV replication inhibitor project, CellTiter-Glo luminescence, basal, 48 h (AID 1143); details: Huh7 HCV replicon, higher = more signal, called active from +8 up or from −8 down;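 further: Huh7 hepatoma cells carrying a hepatitis C replication reporter with no stimulus; test concentration not given here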
# [12] = P. aeruginosa biofilm formation inhibitors, primary screen, PAO1 strain, BacTiter-Glo luminescence, LB-PBS (AID 1144); details: 12 h, higher = more signal
# [13] = CREB reporter modulators without forskolin, primary screen, cell-based, PC12, CRE-LacZ reporter, unstimulated (AID 1145); details: no forskolin, luminescence, 4.5 h, higher = more signal, called active from +8 up or from −8 down
# [14] = CREB reporter modulators under forskolin, primary screen, cell-based, PC12, CRE-LacZ reporter, forskolin-stimulated (AID 1146); details: luminescence, 4.5 h, higher = more signal, called active from +8 up or from −8 down;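 further: PC12 cells with 6xCRE LacZ reporter stimulated by forskolin 10 µM; beta-galactosidase reporter signal reflecting CREB driven transcription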
# [15] = molecular target: Streptavidin (Streptomyces avidinii) (UniProt P22629); assay: streptavidin binders on small-molecule microarray, primary screen, artefact control for SMM compound annotation, biophysical, 635/667 nm fluorescence (AID 1147); details: streptavidin binding, higher = more signal;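 further: signal reflects streptavidin binding to arrayed compounds as a control protein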
# [16] = small-molecule binders of probe aInhba, primary screen, biochemical, small-molecule microarray, 635/667 nm fluorescence (AID 1148); details: higher = more signal;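 further: score merges 667nm spot fluorescence with signal-to-noise for antibody binding to printed compounds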
# Torsin-1A (Homo sapiens) [17] = molecular target: Torsin-1A (Homo sapiens) (UniProt O14656); assay: torsin A binders from cell lysate, primary screen, small-molecule microarray, wild-type, 635/667 nm (AID 1149); details: COS7 hTOR1A-WT lysate, 635 nm fluorescence, higher = more signal
# Torsin-1A (Homo sapiens) [18] = molecular target: Torsin-1A (Homo sapiens) (UniProt O14656); assay: small-molecule binders of mutant TOR1A in lysate, primary screen, cell lysate, small-molecule microarray, COS7 lysate, 635/667 nm fluorescence (AID 1150); details: COS7 hTOR1A mutant lysate, 635 nm fluorescence, higher = more signal;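 further: score pools 667 nm emission and signal to noise measuring lysate protein binding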
# [19] = test system: Sonic hedgehog protein (Shh); assay: small-molecule binders of Shh protein, primary screen, biochemical, small-molecule microarray, 635/667 nm fluorescence (AID 1151); details: small-molecule microarray binding, 635 nm fluorescence; higher = more signal;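 further: Shh protein binding to compounds spotted on small-molecule microarray slides; score combines spot fluorescence intensity with signal-to-noise across triplicate slides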
# Chain of Follistatin (Homo sapiens) (P19883 whole entry, looked up): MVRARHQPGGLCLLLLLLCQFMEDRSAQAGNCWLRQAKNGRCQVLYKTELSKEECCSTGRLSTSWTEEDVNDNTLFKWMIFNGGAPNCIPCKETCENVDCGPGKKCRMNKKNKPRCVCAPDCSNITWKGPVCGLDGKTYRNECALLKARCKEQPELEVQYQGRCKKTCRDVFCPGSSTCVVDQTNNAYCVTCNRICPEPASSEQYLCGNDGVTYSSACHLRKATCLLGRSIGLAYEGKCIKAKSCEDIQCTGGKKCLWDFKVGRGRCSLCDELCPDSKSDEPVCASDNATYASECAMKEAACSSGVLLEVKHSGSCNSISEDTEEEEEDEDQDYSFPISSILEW
# Chain of Torsin-1A (Homo sapiens) (O14656 whole entry, looked up): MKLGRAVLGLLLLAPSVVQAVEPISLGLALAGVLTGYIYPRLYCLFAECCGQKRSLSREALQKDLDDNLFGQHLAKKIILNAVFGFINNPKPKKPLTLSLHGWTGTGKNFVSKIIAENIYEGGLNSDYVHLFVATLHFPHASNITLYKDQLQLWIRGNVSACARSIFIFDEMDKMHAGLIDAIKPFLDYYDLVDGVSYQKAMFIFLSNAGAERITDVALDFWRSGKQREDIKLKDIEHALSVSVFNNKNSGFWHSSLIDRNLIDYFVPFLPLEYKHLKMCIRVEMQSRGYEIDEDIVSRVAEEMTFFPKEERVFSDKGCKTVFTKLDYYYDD
# Chain of Fibroblast growth factor 2 (Homo sapiens) (P09038 whole entry, looked up): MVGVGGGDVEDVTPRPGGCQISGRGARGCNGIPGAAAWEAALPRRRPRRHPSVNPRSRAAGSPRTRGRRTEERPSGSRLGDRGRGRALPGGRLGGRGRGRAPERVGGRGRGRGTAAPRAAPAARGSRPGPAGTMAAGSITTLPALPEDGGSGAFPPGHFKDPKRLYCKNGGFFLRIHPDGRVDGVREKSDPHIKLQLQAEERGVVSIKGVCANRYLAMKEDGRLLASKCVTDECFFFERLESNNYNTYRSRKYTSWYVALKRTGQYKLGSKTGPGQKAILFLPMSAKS
# Chain of Streptavidin (Streptomyces avidinii) (P22629 whole entry, looked up): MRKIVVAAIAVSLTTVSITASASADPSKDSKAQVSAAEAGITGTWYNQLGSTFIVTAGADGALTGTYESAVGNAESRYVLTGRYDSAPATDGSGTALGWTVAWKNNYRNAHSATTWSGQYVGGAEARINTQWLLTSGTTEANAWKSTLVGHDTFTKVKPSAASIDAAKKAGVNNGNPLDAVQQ
# Chain of Focal adhesion kinase 1 (Homo sapiens) (Q05397 whole entry, looked up): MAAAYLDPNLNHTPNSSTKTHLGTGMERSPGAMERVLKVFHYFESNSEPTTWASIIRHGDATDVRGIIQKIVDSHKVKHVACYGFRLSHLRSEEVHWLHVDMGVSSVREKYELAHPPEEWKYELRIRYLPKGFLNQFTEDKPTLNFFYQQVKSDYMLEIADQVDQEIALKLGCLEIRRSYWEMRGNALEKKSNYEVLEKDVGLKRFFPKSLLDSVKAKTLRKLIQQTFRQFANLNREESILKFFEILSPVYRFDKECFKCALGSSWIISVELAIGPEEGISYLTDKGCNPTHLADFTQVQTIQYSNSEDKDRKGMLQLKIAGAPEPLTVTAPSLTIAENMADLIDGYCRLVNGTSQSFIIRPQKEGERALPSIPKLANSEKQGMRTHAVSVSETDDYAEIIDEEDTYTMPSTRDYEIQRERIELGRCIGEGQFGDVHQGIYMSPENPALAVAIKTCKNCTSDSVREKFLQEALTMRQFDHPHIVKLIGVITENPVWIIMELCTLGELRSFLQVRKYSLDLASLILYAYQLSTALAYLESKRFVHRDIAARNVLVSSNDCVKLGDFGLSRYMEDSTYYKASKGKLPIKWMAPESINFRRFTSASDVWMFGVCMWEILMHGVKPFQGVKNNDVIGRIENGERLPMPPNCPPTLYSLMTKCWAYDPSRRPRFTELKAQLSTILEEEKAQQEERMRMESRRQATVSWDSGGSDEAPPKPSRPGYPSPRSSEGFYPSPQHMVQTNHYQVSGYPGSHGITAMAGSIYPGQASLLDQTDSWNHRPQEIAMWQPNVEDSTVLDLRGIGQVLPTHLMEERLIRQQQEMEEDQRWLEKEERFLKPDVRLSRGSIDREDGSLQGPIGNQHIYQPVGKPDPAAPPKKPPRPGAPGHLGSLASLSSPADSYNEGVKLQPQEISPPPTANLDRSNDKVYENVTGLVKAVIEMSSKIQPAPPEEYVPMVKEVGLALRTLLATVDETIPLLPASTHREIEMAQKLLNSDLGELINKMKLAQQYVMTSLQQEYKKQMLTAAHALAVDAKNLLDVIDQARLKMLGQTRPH
# Chain of Luciferin 4-monooxygenase (Photinus pyralis) (P08659 whole entry, looked up): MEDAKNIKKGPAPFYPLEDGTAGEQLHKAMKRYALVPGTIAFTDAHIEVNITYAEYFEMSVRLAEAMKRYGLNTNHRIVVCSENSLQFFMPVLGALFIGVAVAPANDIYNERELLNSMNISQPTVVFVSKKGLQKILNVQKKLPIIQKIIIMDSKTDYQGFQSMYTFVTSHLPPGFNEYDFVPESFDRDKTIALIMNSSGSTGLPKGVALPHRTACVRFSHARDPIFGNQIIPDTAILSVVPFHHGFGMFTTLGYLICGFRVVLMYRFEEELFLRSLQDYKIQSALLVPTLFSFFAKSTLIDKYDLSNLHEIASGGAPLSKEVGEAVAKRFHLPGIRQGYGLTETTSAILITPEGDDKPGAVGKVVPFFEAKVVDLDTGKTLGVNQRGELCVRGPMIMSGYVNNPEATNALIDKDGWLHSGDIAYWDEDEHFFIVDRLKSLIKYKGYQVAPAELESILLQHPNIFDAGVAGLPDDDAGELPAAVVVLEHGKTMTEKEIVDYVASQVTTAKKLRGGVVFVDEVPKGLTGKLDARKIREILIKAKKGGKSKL
SMILES,composite z-score [1],composite z-score [2],composite z-score [3],composite z-score [4],composite z-score [5],composite z-score [6],z-score [7],composite z-score (Lefty1),composite z-score [8],z-score [9],composite z-score [10],z-score [11],z-score [12],z-score [13],z-score [14],composite z-score [15],composite z-score [16],composite z-score (Torsin-1A (Homo sapiens) [17]),composite z-score (Torsin-1A (Homo sapiens) [18]),composite z-score [19]
CC(=O)O[C@H]1C2=C(C(=O)[C@@H]3O[C@@H]31)[C@H]1C(C)O[C@@H]2[C@@]23C(=O)[C@@H]4O[C@@H]4[C@@H](O)C2=CO[C@H](C)[C@@H]13 (stereo not given in full),0.0831,0.154,-0.0962,-0.735,-0.419,0.877,-1.12,0.0364,-0.933,0.327 (inactive),0.129,-1.6 (inactive),0.968 (inactive),0.108 (inactive),4.27 (inactive),-0.503,-0.214,0.0116,0.0652,0.283
CC(C)[C@H](NC(=O)OC(C)(C)C)[C@@H](O)CC(=O)OC(C)(C)C,-0.105,-1.47,-0.563,-0.808,-0.275,-0.394,-1.25,0.123,-0.339,-0.0331 (inactive),-0.417,-0.49 (inactive),-0.896 (inactive),0.293 (inactive),0.337 (inactive),-0.14,-0.152,-0.781,-0.448,-0.463
CCN(CC)c1ccc(N2CC=CC34O[C@@H]5/C=C\CCC(C)OC(=O)C5[C@H]3C(=O)N(CCCO)[C@@H]4C2=O)cc1 (stereo not given in full),0.494,-0.191,-0.216,-0.892,-0.247,-0.615,0.881,-0.784,-0.529,-0.936 (inactive),0.0023,-0.682 (inactive),3.06 (inactive),0.0564 (inactive),-0.102 (inactive),-0.946,-0.211,1.23,2.02,-0.403
CCc1cc2c(nc1CC)CCN(CCC(C)=NO[C@@H](C)c1cc(-c3c(C)cc(C)cc3C)no1)C2,0.0635,-0.22,-0.0159,0.397,-0.265,-0.2,1.69,0.388,0.0999,-0.887 (inactive),-0.0627,-2.21 (inactive),-0.626 (inactive),0.429 (inactive),0.446 (inactive),1.67,-0.0762,-0.233,0.0048,0.134
Cc1cc2c(nc1C)CCCN2CC(O)CN1CCN(C)CC1 (stereo not given),1.51,0.1,0.648,-0.702,0.936,0.688,0.63,0.409,1.02,0.246 (inactive),-0.168,-1.28 (inactive),0.816 (inactive),-0.613 (inactive),-0.91 (inactive),0.549,0.198,0.679,0.528,0.672
